Shown are actives, neighbours in structure and some others; about 1.6% of the full set was active somewhere.
KCNQ2 inh: rat KCNQ2 potassium channel inhibitors, primary screen, cell-based, CHO-K1, FluxOR thallium flux, B-score; Potassium voltage-gated channel subfamily KQT member 2 (Rattus norvegicus), O88943; 20 min; hits give low values; B-score at 10 µM; actives 1.1% (n = 310,000);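 active = fluorescence ratio B-score at most minus 3 library SDs, with starting brightness B-score within 2 library SDs, cut at about -5.5 in these data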
KCNQ2 enhance: potentiators of rat KCNQ2 potassium channel | Potassium voltage-gated channel subfamily KQT member 2 (Rattus norvegicus), O88943 | CHO-K1 KCNQ2, FluxOR thallium flux fluorescence; hits give high values | B-score at 10 µM | actives 0.54% (n = 310,000) | AID 2239, 2010;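 active = fluorescence ratio B-score at least 3 SD of library B-scores, with initial fluorescence B-score within 3 of them, cut at about 5.3 in these data; same plate scores as AID 2156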;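 also: B-score of peak minus minimum over baseline fluorescence ratio after K+ and Tl+ stimulus; positive B-score means potentiation of KCNQ2 with more thallium influx and brighter signal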
KCNQ2 block conf: rat KCNQ2 potassium channel inhibitors, confirmation, cell-based, thallium flux. shares compounds with KCNQ2 inh. KCNQ2-expressing cells, inhibition; hits give low values. activity change, negative = inhibition, % at 10 µM. actives 57% (n = 1,000);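 also: 0% = vehicle wells and values are ratio percent relative to vehicle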
KCNQ1 spec: human KCNQ1 channel inhibition, counter-screen for KCNQ2 inhibitor project, cell-based, FluxOR thallium flux | actives 15% (n = 1,000) | activity change, negative = inhibition, % at 10 µM | KCNQ1-expressing cells, FluxOR thallium flux fluorescence; hits give low values | shares compounds with KCNQ2 inh;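 active = activity change at least 3 SD of negative controls below their mean in both duplicate wells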;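 also: CHO cells stably transfected with KCNQ1 and depolarized by potassium stimulus; peak minus minimum fluorescence over baseline after thallium addition; 0% = vehicle negative control and -100% = blank without thallium stimulus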
CHO parental ctr: thallium flux change in parental CHO cells, counter-screen for KCNQ2 inhibitor project. shares compounds with KCNQ2 inh. hits give low values. activity change, % at 10 µM. actives 14% (n = 1,000). AID 493029, 2011;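 also: 0% = vehicle negative controls with stimulus buffer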
KCNQ2 patch conf: rat KCNQ2 channel inhibitors, confirmation, cell-based, automated patch clamp, single concentration; shares compounds with KCNQ2 inh; KCNQ2-expressing cells, automated patch clamp current; calls only at 10 µM; actives 49% (n = 550); AID 588531, 2011
Active calls of the source: *; i = inactive; nt = not tested or not shown; + = active, no number. Unless noted, no rule for the calls is given here.

SMILES	KCNQ2 inh	KCNQ2 enhance	KCNQ2 block conf	KCNQ1 spec	CHO parental ctr	KCNQ2 patch conf
Cc1onc(-c2ccccc2)c1CNS(=O)(=O)c1ccc(F)cc1F	i	nt	nt	nt	nt	nt
O=C(Nn1cc(C(=O)Nc2ccccc2F)c2ccccc2c1=O)c1cnccn1	i	nt	nt	nt	nt	nt
CCOC(=O)C1CCN(S(=O)(=O)c2cc(Br)cc3c2N(C(C)=O)C(C)C3)CC1 (configuration not stated)	i	0.16	nt	nt	nt	nt
Cc1cccc(OCc2nnc(SCC(=O)N3c4ccccc4CCc4ccccc43)o2)c1	-7.3*	-7.3	i	i	i	nt
CC(C(=O)NC1CCCC1)N(C(=O)Cn1nnc(-c2ccc(F)cc2)n1)c1ccccc1F (configuration not stated)	i	nt	nt	nt	nt	nt
Cc1cccc(C)c1OCC(=O)Nc1cccc(-c2nnc(-c3ccccc3)o2)c1	-9.54*	-9.54	-27.5%*	i	i	i
CCCC1S/C(=N/N=C/c2ccc(OC)cc2)N(Cc2ccc(OC)cc2)C1=O (configuration not stated)	i	nt	nt	nt	nt	nt
COc1ccc(NC(=S)N(CCCN2CCCC2)Cc2cccn2Cc2ccc(Cl)cc2)cc1Cl	i	0.05	nt	nt	nt	nt
O=C(O)c1cnc(-c2ccccc2)nc1Oc1ccc(Cl)cc1	-7.46*	-7.46	-19.5%*	i	i	+
COc1ccc(CNC(=O)Nc2cccs2)cc1OC	i	1.92	nt	nt	nt	nt
O=c1[nH]c(C2CCCN(S(=O)(=O)c3ccccc3)C2)nc2c1nnn2Cc1ccc(OC(F)(F)F)cc1 (configuration not stated)	i	0.06	nt	nt	nt	nt
CCOc1ccc2nc(N3CCCCCC3)sc2c1	i	1.02	nt	nt	nt	nt
CC(C)(C)n1nnnc1C(c1ccc(F)cc1)N(Cc1ccc(F)cc1)Cc1ccco1 (configuration not stated)	-10.6*	-10.6	-30.5%*	i	i	i
Cc1cccc(N=Nc2ccc(O)c3ncccc23)c1	i	6.93*	nt	nt	nt	nt
O=C1c2oc3ccc(Cl)cc3c(=O)c2C(c2cccc(Br)c2)N1CCO (configuration not stated)	-10.6*	-10.6	i	i	i	nt
CCc1ccc(-c2nc(CN3CCC(C(=O)NCc4ccc(F)cc4)CC3)c(C)o2)cc1	i	nt	nt	nt	nt	nt
Cc1cccc(C(=O)N[C@H](C(=O)Nc2nc3ccc(S(C)(=O)=O)cc3s2)C(C)C)c1	i	1.91	nt	nt	nt	nt
CSc1sc(C(=O)NC(=O)NCc2ccncc2)c(C)c1-c1ccon1	i	2.04	nt	nt	nt	nt
Cc1ccc(SCCNC(=S)Nc2cc(C)cc(C)c2)cc1	i	nt	nt	nt	nt	nt
O=C1OC[C@H](Cc2ccc3c(c2)OCO3)/C1=C\c1ccc2c(c1)OCO2	i	nt	nt	nt	nt	nt
Cc1ncc(N=Nc2ccc(F)cc2)c(-c2ccc(Cl)cc2)n1	i	0.06	nt	nt	nt	nt
CC1CCN(C(=O)Cn2c(=O)n(Cc3ccc4c(c3)OCO4)c(=O)c3ccccc32)CC1	-7.17*	-7.17	-31.0%*	i	i	+
O=C(NC(Cc1ccccc1)c1ccc2c(c1)OCCCO2)c1ccccc1F (configuration not stated)	i	nt	nt	nt	nt	nt
COc1ccccc1NC(=O)c1cc(-c2cc(OC)c(OC)c(OC)c2)nc2ccccc12	-8.9*	-8.9	i	i	i	nt
COc1ccc(Nc2cc(C(=O)N3CCc4ccccc4C3)c3ccccc3n2)c(OC)c1	-7.96*	-7.96	nt	nt	nt	nt
COc1cc(C(=O)NCCc2ccc(S(=O)(=O)N3CCCC3)cc2)cc(OC)c1OC	i	0.89	nt	nt	nt	nt
O=C(OCC(=O)N(C1CCCCC1)C1CCCCC1)c1ccccc1O	-7.34*	-7.34	-35.5%*	i	i	+
CCOC(=O)N1CCN(C(=O)c2c(Cl)cnn2C)CC1	i	0.03	nt	nt	nt	nt
